Sfp PPTase inh: inhibitors of Bacillus subtilis Sfp phosphopantetheinyl transferase; Q9F4F7; Biochemical Sfp PPTase activity, qHTS; Potency, µM, most hits filed as inhibitors; 310,000 compounds, 3.5% hits;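 note: the enzyme is Sfp with the accession as filed and its product quenches rhodamine fluorescence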
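Buffer: 50 mM Hepes-Na pH 7.6, 10 mM MgCl2, 0.01% Nonidet P-40, 0.01% BSA. Enzyme 15 nM, pre-exposed to compound 15 min; substrates then added and fluorescence change tracked over 30 min.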
BAZ2B inh: inhibitors of human BAZ2B bromodomain; Q9UIF8; AlphaScreen BAZ2B-H3K14Ac peptide displacement; Potency, µM (series often up to 114 µM), hits mostly inhibitors; 360,000 compounds, 4.4% hits; AID 504333; note: nearly all actives have a fitted effect of over 60% in size
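BAZ2B 50 nM plus b-H3(5-23)K14Ac 50 nM, PBS pH 7.4/0.01% Tween-20, 30 min RT; compound added (max 110 uM), 30 min RT; streptavidin donor/Ni-chelate acceptor beads 10 ug/mL final, 20 min dark; AlphaScreen read.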
HP1b chromo inh: blocks HP1-beta chromodomain binding to methylated histone tails; P83916; AlphaScreen HP1-beta / biotin-H3K9me3 peptide binding; Potency, µM (highest dose often 114 µM), actives largely listed as inhibitors; 390,000 compounds, 0.56% hits; note: nearly all actives have a fitted effect of over 70% in size
Target sequence (P83916 whole entry, looked up): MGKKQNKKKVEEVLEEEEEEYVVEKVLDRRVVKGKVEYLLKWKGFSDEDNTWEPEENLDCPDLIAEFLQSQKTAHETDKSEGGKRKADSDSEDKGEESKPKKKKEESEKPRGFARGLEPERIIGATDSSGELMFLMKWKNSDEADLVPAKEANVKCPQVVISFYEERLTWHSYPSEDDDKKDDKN
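AlphaScreen: HP1-beta (50 nM) preformed 30 min with biotin-H3(1-18)K9me3 peptide (50 nM) in PBS pH 7.4, 0.01% Tween-20. Compound added for 30 min at RT, then streptavidin donor/nickel chelate acceptor beads (10 ug/mL) for 30 min.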
G9a block: G9a (human) methyltransferase inhibition; Q96KQ7; G9a H3K9 monomethylation, AlphaScreen, 2 h; Potency, µM (titrated, usually from 102 µM), usual class: inhibitors; 350,000 compounds, 8.8% hits; AID 504332; note: nearly all actives have a fitted effect of over 75% in size
Target sequence (Q96KQ7 913-1193 limits assumed): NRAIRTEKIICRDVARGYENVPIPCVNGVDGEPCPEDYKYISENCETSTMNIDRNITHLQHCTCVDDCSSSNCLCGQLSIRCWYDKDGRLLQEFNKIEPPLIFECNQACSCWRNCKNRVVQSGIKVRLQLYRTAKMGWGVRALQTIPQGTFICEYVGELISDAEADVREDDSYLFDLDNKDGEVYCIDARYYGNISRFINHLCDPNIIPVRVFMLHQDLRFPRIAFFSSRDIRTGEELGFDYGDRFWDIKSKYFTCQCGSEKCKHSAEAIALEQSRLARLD
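Using a bead-based AlphaScreen, monomethylated H3K9 product from 2 h room-temperature reactions (G9a 20 nM, peptide 500 nM, SAM 20 uM) was detected with 0.5 ug/mL rabbit anti-H3K9me1 antibody.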
JMJD2A Tudor inh: inhibitors of human JMJD2A Tudor domain; O75164; AlphaScreen JMJD2A-Tudor / H3K4me3 peptide binding; Potency, µM (top dose mostly 114 µM), usual class: inhibitors; 390,000 compounds, 4.4% hits; note: nearly all actives have a fitted effect of over 50% in size
Numbers stand for hits; – = inactive; ? = inconclusive; · = not tested or not shown; ! = not active in a repeat; [ ] = remark or other dose. In the library only some 12% were active in any assay of this set; here they are far more common. Calls come from the whole dose curve; as a rule, active = well fitted curve in the direction sought with a large enough effect; inconclusive = small, poorly fitted or top-dose-only effect, or another doubt; inactive = no such curve, though single readings can be large; an effect the other way counts as inactive or inconclusive.

SMILES	Sfp PPTase inh	BAZ2B inh	HP1b chromo inh	G9a block	JMJD2A Tudor inh
COc1cc(/C=C/C(=O)OCC(=O)N2CC(=O)Nc3ccccc32)ccc1O	–	–	–	–	–
Cc1nc(NC(=O)c2ccccc2)sc1-c1csc(NCCc2ccccc2)n1	–	?	–	40µM	?
CC(C)c1ccc(C(=O)NNC(=O)c2n[nH]c(=O)c3ccccc23)cc1	·	–	–	5µM	–
COc1ccc(/C=C2\CCCCC2=O)cc1	·	·	–	·	–
Cc1ccc(NNC(=O)c2c(C)noc2C)cc1Cl	–	–	–	7.1µM	–
O=C(Nc1cc([N+](=O)[O-])ccc1Cl)C(Sc1ccccc1)c1ccccc1 (stereo not drawn)	–	–	?	–	79µM
Cc1cccc(CN(C)CCc2ccccn2)c1	–	?	?	?	3.2µM
O=C(CCCN1C(=O)/C(=C\c2cccs2)SC1=S)NNC(=O)c1ccncc1	–	?	–	–	50µM
CCc1ccc(OCCCC(=O)Nc2ccc(N3CCOCC3)cc2)cc1	–	–	–	·	–
Cc1nonc1NC(=O)CSc1nc2ccccc2[nH]1	–	–	–	–	–
COc1ccccc1NC(=O)C1=C(C)Nc2ncnn2C1c1ccc[nH]1 (stereo not drawn)	·	?	–	–	56µM
COC/C=C/C1=CC2=CC(=O)C(C)(OC(=O)C3CCCC3)C(=O)C2=CO1 (stereo not drawn)	79µM	56µM	?	?	63µM
Cc1ccc2[nH]c(C)c(CC(=O)NCc3ccccc3)c2c1	–	–	–	–	?
CCOc1ccc(CN(C)C(=O)NNC(=O)c2ccc(C)cc2)cc1OC	–	–	–	–	–
COc1cccc(C2NC(=O)NC(C)=C2C(=O)Nc2ccc(C)cc2)c1OC (stereo not drawn)	–	·	–	–	–
O=C(NNc1nc2cc3c(cc2s1)OCCO3)c1ccccc1	–	–	–	40µM	–
CC(C)Cn1c(=O)c2ccccc2n2c(-c3ccc(Br)cc3)nnc12	·	–	–	–	?
CCn1c(NCc2ccccn2)nc2ccccc21	?	56µM	–	8.9µM	–
CCc1nnc(NC(=O)CSc2nc(-c3ccc(F)cc3)cc(-c3ccccc3)c2C#N)s1	31.6µM	–	–	3.16µM	–
Cc1ccc(NC(=O)c2noc3c2CCC3)cc1C	–	45µM	50µM	?	40µM
O=C(OCc1ccc(Cl)c(Cl)c1)c1ccc[nH]1	–	–	–	–	–
O=[N+]([O-])c1ccc(N2CCN(CC3CCCCC3)CC2)cc1	–	56µM	?	–[0.501 µM]	18µM
O=[N+]([O-])c1cc(C(F)(F)F)cc([N+](=O)[O-])c1NCCCN1CCOCC1	–	–	–	–	–
O=C(O)c1cc(-c2ccc(/C=N/N3C(=O)C4C5C=CC(C6CC56)C4C3=O)o2)ccc1Cl (stereo not drawn)	–	79µM	–	45µM	–[11.4 µM]
CCOc1ccc(-c2nn[nH]n2)cc1OCC	–	–	–	?	–
SMILES	Sfp PPTase inh	BAZ2B inh	HP1b chromo inh	G9a block	JMJD2A Tudor inh
CCOC(=O)c1c(C)sc2c1N(C(C)=O)c1cc(Cl)ccc1S2	–	–	–	–	–
CCOC(=O)CN1C(=O)C(O)=C(C(C)=O)C1c1ccc(F)cc1 (stereo not drawn)	–	70.8µM	–	35.5µM	–
O=C(NNc1ccccn1)C(=O)NNS(=O)(=O)c1ccc(F)cc1	–	40µM	–	–	–
O=C(Cn1nc(-c2cccc(Cl)c2)ccc1=O)NCC1COCCO1 (stereo not drawn)	·	79µM	–	–	–
COc1ccc2c(c1)N(C[C@@H](C)CN(C)C)c1ccccc1S2	–	·	·	7.9µM	·
Cc1ccc(C)c2nc(SCC(=O)N3CCCc4ccccc43)c(C#N)cc12	–	–	–	?	–
C/C(=N\Nc1nccnc1Cl)c1ccc(O)cc1	?	–	–	–	–
COC(=O)c1ccc(C2NC(=O)c3c(sc(C)c3C)N2)cc1 (stereo not drawn)	15.8µM	–	–	5.62µM	–
CSc1ccc(S(=O)(=O)N2CCC(C(=O)Nc3ccc(NC(C)=O)cc3)CC2)cc1	–	–	–	40µM	–
CCCN1C(=O)/C(=C/c2cc(C)n(C)c2C)SC1=Nc1ccc(OCC)cc1	–	–	–	–[12.7 µM]	–
CC(=O)c1cc(CC(=O)N2CCc3c([nH]c4ccccc34)C2c2ccccn2)cs1 (stereo not drawn)	20µM	–	–	?	?
COc1ccccc1CNC(=O)C1CCCC1	–	–	–	–	–
COc1ccc(N(CC(=O)N/N=C/c2cc(Br)c(C)o2)S(=O)(=O)c2ccc(NC(C)=O)cc2)cc1	–	?	–	–	–
COc1c(F)c(F)cc2c(=O)c(C(=O)O)cn(C3CC3)c12	–	?	–	–	28.2µM
CC1=CC(=O)C=C(C)C1=NOc1ccccc1[N+](=O)[O-]	5.62µM	–	–	25.1µM	–
CN(CCN1CCc2ccccc2C1)Cc1nc(Cc2ccccc2F)no1	–	–	–	–	–
CC(C)(C)C1CCc2c(sc3nc(SCC(=O)O)nc(N)c23)C1 (stereo not drawn)	–	–	–	28.2µM	–
Cc1cc(/C=N/O)c(C)n1-c1ccc(Br)cc1	–	45µM	?	?	?
Nc1cc(S(=O)(=O)Nc2ccccc2Cl)ccc1N1CCOCC1	–	–	–	?	–
CC1CCN(S(=O)(=O)c2csc(C(N)=O)c2)CC1	·	?	–	–	–
O=C(NC(=S)NC1CCCCC1)c1ccccc1[N+](=O)[O-]	–	?	–	–[12.7 µM]	?
O=C(Nc1cccc(C(=O)OCc2cc(=O)n3nc(C4CC4)sc3n2)c1)c1cccc(Cl)c1	·	–	–	–	–
CCCS(=O)(=O)C/C(N)=N/OC(=O)c1ccccc1Cl	–	–	–	40µM	–
COc1ccc(NC(=S)N(CCCN2CCCC2)Cc2cccn2Cc2ccc(Cl)cc2)cc1Cl	79µM	28µM	–	28µM	?
COc1ccc2[nH]c(C)c(CCNC(=S)Nc3ccc(F)cc3)c2c1	–	·	–	56.2µM	?
SMILES	Sfp PPTase inh	BAZ2B inh	HP1b chromo inh	G9a block	JMJD2A Tudor inh
O=C(c1ccccc1)c1c(O)cc(-c2ccccc2)oc1=O	–	56µM	?	?	?
Cc1cccc(OCCCC(=O)Nc2ccc(N3CCOCC3)cc2)c1	–	–	–	12.6µM	–
Cc1ccc(/C=C2/SC(=S)N(CCC(=O)N3CCN(C)CC3)C2=O)cc1	–	–	–	·	–
Cc1cc(=O)[nH]c(N/N=C/c2ccccc2C(F)(F)F)n1	–	–	–	?	–
CC(=O)Nc1ccc(NC(=O)COC(=O)c2ccc(S(=O)(=O)NCc3ccco3)cc2)cc1	·	·	–	·	–
CN(C)c1ccc(C(C(=O)NC2CCCCC2)N(Cc2ccco2)C(=O)c2snc(C(N)=O)c2N)cc1 (stereo not drawn)	–	39.8µM	?	?	?
Cn1cnc2cc(NCc3ccc(Cl)cc3)ccc21	–	?	–	45µM	?
Cc1cc(C)c(C)c(OCCOCCN2CCOCC2)c1	–	–	–	–	–

Compound activity (PubChem)
